The structures appear in SMILES notation. The panel holds about 83,000 compounds, 20% with a hit somewhere; the sample as a whole holds those more often.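 Method: cells in 96-well plates; compound added at one concentration; 48 h incubation; percent growth measured; values under 10 scored active.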 Activity calls are given as the source filed them.

The test system of this assay is ACHN renal. As to the kind of experiment: NCI-60 one-dose screen, 48 h (100 = growth as untreated, 0 = no growth, -100 = all killed). The following applies: 10 µM unless noted.
In the case of `O=C1Nc2ccc(Br)cc2C1=N/C=c1\[nH]c(=O)/c(=C/c2ccc(Cl)cc2)s1`, the growth is 90.8% (inactive). For the molecule `Nc1c(C(=O)Nc2cccc(C(F)(F)F)c2)sc2nc3c(cc12)CCCCC3`, the growth is -67.4% (active). To `COc1cc(/C=C2\C=C(c3ccc(F)cc3)N(Cc3ccccc3)C2=O)cc(OC)c1OC` belongs 73.1% (inactive). Under `Clc1nc(Cl)c2ncn(C/C=C/Cn3cnc4c(Cl)nc(Cl)nc43)c2n1` stands 90% (inactive); under `NC(C(=O)O)C(O)c1ccc(OCc2ccccc2)c(OCc2ccccc2)c1` (centres undefined), 101% (inactive); under `Nc1c(C(=O)Nc2ccccc2)sc2nc3c(cc12)CCC3`, 96% (inactive). Under `COc1ccc(/C=C/c2cc(N3CCOCC3)c3cc(F)c(F)cc3n2)cc1OC` stands 26.4% (inactive). As for `O=[N+]([O-])c1cccc(-c2cc(-c3cc(Br)ccc3O)[nH]n2)c1`, the growth was 10.2% (inactive). For the molecule `COC1=CC(c2ccc[nH]2)=N/C1=C\c1[nH]c(C)c(C(=O)CCC(=O)Oc2ccc3c(c2)CCC2C3CC[C@]3(C)[C@@H](O)CC[C@@H]23)c1C` (some centres undefined), the growth is -55.3% (active).

For `COc1ccc(C2=NN(c3ccc(S(N)(=O)=O)cc3)C(c3cn(-c4ccccc4)nc3-c3ccc(Cl)cc3)C2)cc1` (centres undefined), the growth was 95.4% (inactive). Consider `COc1cc(CCn2nnc3c(NCCCCO)ncnc32)cc(OC)c1`, for which the growth was 106% (inactive). Turning to `Clc1ccc(-c2nc(-c3ccco3)cn3ccnc23)cc1`, the growth is 8.59% (active).

On to `O=C(c1ccncc1)N1N=C(c2ccc(Cl)cc2)CC1c1c[nH]c2ccccc12` (centres undefined), for which the growth was 94.8% (inactive).

On to `COc1ccc(-c2cn[nH]c2-c2cc(OC)c3c(c2)OCCO3)cc1`, for which the growth was 38% (inactive).
